The values below come from the emibetuzumab library of Makowski et al. (2022).

To fix the notation:
B1: VH:VL chains; a variant is named by its letters at X, in order (parent)
chain 1: QVQLVQSGAEVKKPGASVKVSCKASGYTFTDYXMHWVRQAPGQGLEWMGXVNPNXXXTTYNQKFEGRVTMTTDTSTSTAYMELRSLRSDDTAVYYCARXNXLDXWGQGTTVTVSS
chain 2: DIQMTQSPSSLSASVGDRVTITCSVSSSVSSIYLHWYQQKPGKAPKLLIYSTSNLASGVPSRFSGSGSGTDFTLTISSLQPEDFATYYCQVYSGYPLTFGGGTKVEIK

This is one part of the list. No count for the full screen is at hand.

In this assay the parent is B1. Kind of assay: yeast display scFab, FACS + sequencing. As to conditions: with MET. In short, it runs like this:
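A yeast surface library of scFab variants carrying heavy-chain CDR mutations went through two magnetic enrichment rounds on Protein A beads coated with HGFR-Fc, then FACS. For sorting, cells were labelled for 3 h at room temperature with 1 nM HGFR-Fc and anti-Myc in PBSB containing 1% milk, and the top 50% of antigen-positive cells were gated. Input and round-3 sorted populations were deep sequenced in two replicates. A sequence was called an antigen binder if it appeared in both antigen-positive samples and a non-binder if it appeared only in the input.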
Take VKGRASAF: the antigen binding call is reported as “no binding”. Regarding VKARGAAV, the antigen binding call is “binds”. Under VKAGGDAV stands “no binding”; under VAARGDAA, “no binding”; under VKARGSAF, “binds”.

With VKAGDAAV, the antigen binding call is “no binding”.

Take VAARGAAV: the antigen binding call was “no binding”. Next, VKARGSAV: “binds”; VEEEGSAV: “no binding”. Under SGREGDSA stands “no binding”; under DGGGNVSD, “no binding”.

With DEGGTDWV, the antigen binding call was “no binding”. Regarding SAREGYSV, the antigen binding call is “no binding”. Under DEARNAGA stands “no binding”. As for FRTADVGV, the antigen binding call was “no binding”.

Take FRGRGSGV: the antigen binding call is recorded as “binds”. Under FRAGSSGV stands “binds”.

FRGRSSGV: the antigen binding call is recorded as “binds”.

Turning to FRTRSSGV, the antigen binding call was “binds”. Consider VTKGGSSA, for which the antigen binding call was “no binding”. Next, SEKKADWA: “no binding”; VTTKSDVA: “no binding”. Under VRTEDDVY stands “no binding”. Next, SEGRGSGV: “no binding”; FKGRGSGV: “binds”; VGGTSSSV: “no binding”. As for VRGTGSAD, the antigen binding call is “no binding”. Under VRGTGSWD stands “binds”; under VRGEGSWD, “binds”; under VRGTGDWD, “no binding”. Under YTEGDDGV stands “no binding”; under YTGGDDWV, “no binding”; under DEGTDYAA, “no binding”. FKGRGAGS: the antigen binding call is given as “binds”. With FKGRGAWS, the antigen binding call is “binds”. With FKTGDAWS, the antigen binding call is “no binding”. Under FKGRGDGS stands “no binding”; under DATGGDGA, “no binding”. For the variant YTGTSSAD, the antigen binding call was “no binding”. As to DKGGSSLD, the antigen binding call is reported as “no binding”.

Turning to YEGTGSAD, the antigen binding call is on record as “no binding”.

As for YKGGSSAD, the antigen binding call was “binds”. For the variant YKGGSSLD, the antigen binding call is “binds”. Next, DATGGSSA: “no binding”. Next, YKRAAVWD: “no binding”; YKRGDAWA: “binds”. As for YKRGSAWD, the antigen binding call was “binds”.

For the variant YTRGNAWA, the antigen binding call is “no binding”.

Regarding YKRGDAWD, the antigen binding call is “binds”. Next, YRRGDFWA: “no binding”; VKGTGVAY: “no binding”. Under YKGRGAAY stands “binds”. Under VKGRGAAY stands “binds”.

VEGRGAVY: the antigen binding call was “no binding”.

Consider YAGETFGA, for which the antigen binding call is reported as “no binding”. Next, SETGGFVV: “no binding”; DGGENDVY: “no binding”; ARTKGSGY: “no binding”. YRKGGSGY: the antigen binding call was “binds”. Under YRRKGSGY stands “binds”; under YTKEASGY, “no binding”; under FRGRGAAY, “binds”. For the variant YRGRGSAY, the antigen binding call was “binds”. Regarding FRGRGSAY, the antigen binding call is “binds”. Under FRGRGSSY stands “binds”; under YEGGADVF, “no binding”; under DAGAADAV, “no binding”.

Consider DTGTGSWD, for which the antigen binding call is “no binding”. Take VTEGGDAA: the antigen binding call was “no binding”. Under FTRAGAAA stands “no binding”. Under FTGRGAVA stands “no binding”. Turning to FKGRGAAY, the antigen binding call is “binds”. Consider FTGRGAAA, for which the antigen binding call is “binds”. SEARSDSV: the antigen binding call is “no binding”. Next, VKAGDAVY: “no binding”; DRAGDDGY: “no binding”; VRAGDSGY: “binds”. In the case of YRAGDSGY, the antigen binding call is reported as “binds”.

Turning to YTGTSDLA, the antigen binding call is “no binding”.

Regarding FRGRGAGA, the antigen binding call is reported as “binds”.

In the case of YRGRGVGA, the antigen binding call is listed as “binds”. Under FRGRGVGA stands “binds”; under FRGRGYGA, “no binding”. Regarding ARGGDDGA, the antigen binding call is given as “no binding”.

VRGKGSLA: the antigen binding call is “binds”. With VRGTGSGA, the antigen binding call is on record as “binds”. Next, VTGEDSLA: “no binding”. Next, VGGTSSGA: “no binding”; ATGTGSGA: “no binding”; VKGKGDLA: “no binding”.

For VGGTGSGA, the antigen binding call is given as “no binding”. Consider VAEKGSGA, for which the antigen binding call was “no binding”.

Consider VRGKGSGA, for which the antigen binding call is given as “binds”. On to FERTSVWF chain 1 L45F, for which the antigen binding call is reported as “no binding”. SAGGDYVF: the antigen binding call was “no binding”.

On to YRGRSAWV, for which the antigen binding call was “binds”. With YTGEGSWV, the antigen binding call is “binds”. As to DREEGDAV, the antigen binding call is reported as “no binding”. Next, YRGEGDAV: “binds”; YTTRGSWV: “no binding”; YRGESAWV: “binds”. Under YRGEGDAA stands “no binding”; under YTGEGDGV, “no binding”. VTKAASWV: the antigen binding call was “no binding”.

For the variant SEEASAVY, the antigen binding call was “no binding”. For DKTGDDGS, the antigen binding call is listed as “no binding”.

Turning to YRGEGAWV, the antigen binding call was “binds”.

Regarding YRGRDDLA, the antigen binding call is listed as “no binding”. Under YRGRSASS stands “binds”.

For YRGRDASA, the antigen binding call is recorded as “binds”. As for YRGAAASS, the antigen binding call is listed as “binds”. In the case of YRGRDSSS, the antigen binding call was “binds”.

Consider VEGAAAGS, for which the antigen binding call is given as “no binding”. Under ATGEGDGV stands “no binding”; under SEARSFGV, “no binding”; under YRGRDASS, “binds”.

Consider YRGRSAGS, for which the antigen binding call was “binds”.

As to DAGGASGV, the antigen binding call is “no binding”.

As for VRGTDAVV, the antigen binding call is “no binding”. Next, VRRRGAVV: “binds”; VRGTDAGV: “no binding”. Turning to VERASAVV, the antigen binding call is reported as “no binding”. For VRRRGAGV, the antigen binding call was “binds”. Turning to SGRGNSGV, the antigen binding call is “no binding”.

For DARADSGV, the antigen binding call is “no binding”. As for AARADDGV, the antigen binding call is “no binding”. Under YRAKGSGV stands “binds”; under YRTKGSGV, “binds”; under YGAKGDGV, “no binding”. Under YRTRDSGV stands “binds”. As to YRAKGAGV, the antigen binding call is reported as “binds”. For the variant DTGTGASD, the antigen binding call is given as “no binding”. As for VAGGDAGV, the antigen binding call is on record as “no binding”. As for AREEGFSV, the antigen binding call is given as “no binding”. Next, ARAGDAVV: “no binding”. As for YRAGDAVV, the antigen binding call is given as “binds”. For YRAKGAVV, the antigen binding call is reported as “binds”.

Take DRAGDDVV: the antigen binding call was “no binding”.

In the case of AARADSSA, the antigen binding call was “no binding”. With VGGGADVA, the antigen binding call is on record as “no binding”. As to YTERGDAV, the antigen binding call is on record as “no binding”. With VTKTGAAA, the antigen binding call is listed as “binds”.

On to VTKTGDAV, for which the antigen binding call was “binds”. Under VTGTGDAV stands “no binding”. Next, YTGTSDAV: “no binding”; YTKTGDAV: “binds”; VTKTGDVA: “no binding”. As for VTAGSDAV, the antigen binding call is “no binding”. Under VTTKSAAA stands “no binding”; under DKEGGYSV, “no binding”; under DAKEGSLD, “no binding”. For the variant SAAGADWS, the antigen binding call is listed as “no binding”. Next, YRTAGSGV: “binds”; YRTAGAGV: “binds”. Next, YRTADVGV: “no binding”; FAGGGDLV: “no binding”; VKARGSVD: “binds”. Under VKARGSGD stands “binds”; under VKAAGSVD, “no binding”. For the variant VTGTGSGD, the antigen binding call is on record as “no binding”. Under VKERGSVD stands “binds”. VEEEGSVD: the antigen binding call is listed as “no binding”. As for FKARGSVD, the antigen binding call was “binds”. As for VKGKDSGD, the antigen binding call is given as “no binding”. Under VEGGGSVD stands “no binding”; under FTETGSVD, “no binding”. Turning to VTGTGYVF, the antigen binding call is listed as “no binding”.

In the case of FRGKGAGY, the antigen binding call is recorded as “binds”.

On to FRGKGAAS, for which the antigen binding call is “binds”. With FRGKGASS, the antigen binding call was “binds”. In the case of YRGKGAAS, the antigen binding call is given as “binds”.

As for VTGEDDGD, the antigen binding call is “no binding”. As for DAKENAGD, the antigen binding call is recorded as “no binding”. VAKEGAWV: the antigen binding call is given as “no binding”. Next, VEARNAGA: “no binding”; DEGGTDVA: “no binding”. Regarding SAEATDLY, the antigen binding call is recorded as “no binding”. Under FAKAGFVA stands “no binding”; under YRGKGAVS, “binds”. Next, FRGKGAVS: “binds”; FRGKGAGS: “binds”; YRRRGALF: “binds”. Next, YRRRGSLF: “binds”. Turning to YKEGDSGV chain 1 R87K, the antigen binding call is “no binding”. For SKGRGALA, the antigen binding call is “binds”. Under YAGRGDLA stands “no binding”. Regarding FKEGGSAA, the antigen binding call is given as “no binding”.

For the variant SKERGDVA, the antigen binding call is listed as “no binding”. Next, YKGGDDLA: “no binding”; YKGRGSLA: “binds”. As to FKGRGSLA, the antigen binding call is recorded as “binds”.

With YKGRGALA, the antigen binding call was “binds”. Under STGRAALA stands “no binding”; under VEEEGDWD, “no binding”.

Consider YKKGGSLA, for which the antigen binding call is given as “binds”. Next, SKGRSDGA: “no binding”; YGKGGDLA: “no binding”. Next, SKGRSSLA: “binds”; VKGRSDSA: “no binding”. Regarding FKRAGSLA, the antigen binding call was “binds”. Under DKEEDSLA stands “no binding”.

VGGTSDWA: the antigen binding call is “no binding”.

Regarding SRGRGSVD, the antigen binding call was “binds”. Turning to SRGRGYGD, the antigen binding call was “no binding”. Under SRTGSDVD stands “no binding”; under SGGKNSVD, “no binding”. As for SRGRGAVD, the antigen binding call was “binds”. Next, SGEGGAAV: “no binding”.

For the variant YRGRGALF, the antigen binding call is “binds”. Consider VRGRGVSY, for which the antigen binding call is reported as “no binding”. Under YRGRGVLF stands “binds”. Under VRGRGALF stands “binds”.
